Screening results as filed in PubChem BioAssay.
An excerpt weighted towards active compounds, which were near 1.3% of everything screened.
FID counter: compounds displacing fluorescent DNA intercalator, primary screen, artefact control for HCV NS3 helicase inhibitor project, biochemical, FID fluorescence; DNA fluorescent intercalator displacement; inhibition, % at 7.9 µM; actives 0.17% (n = 290,000); AID 1845, 2009; in the data active means inhibition above about 37%;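 further: 0% = vehicle and 100% = reference compound; higher means more ethidium bromide displaced from hairpin DNA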
RAD52 inh: RAD52 DNA annealing inhibitors, primary screen, biochemical, FRET, single point, set 2. recombinant RAD52 DNA annealing, FRET fluorescence. inhibition, % at 18.7 µM. actives 0.46% (n = 360,000);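 active means every replicate showing at least 50% inhibition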
RAD54 inh: inhibitors of human RAD54 branch migration, primary screen, biochemical, fluorescence, single point. DNA repair and recombination protein RAD54-like (Homo sapiens), Q92698. RAD54 Holliday junction branch migration, FAM/BHQ fluorescence. inhibition, % at 10.4 µM. actives 0.14% (n = 360,000). AID 602329, 2012;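 active means mean normalized replicate activity at least 40 and at least half of replicates scoring 40 or more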;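 further: 0% = median of neutral control wells and 100% = median of positive control wells; inhibitors cause a drop in the FAM fluorescence signal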
Target sequence (Q92698 whole entry, looked up): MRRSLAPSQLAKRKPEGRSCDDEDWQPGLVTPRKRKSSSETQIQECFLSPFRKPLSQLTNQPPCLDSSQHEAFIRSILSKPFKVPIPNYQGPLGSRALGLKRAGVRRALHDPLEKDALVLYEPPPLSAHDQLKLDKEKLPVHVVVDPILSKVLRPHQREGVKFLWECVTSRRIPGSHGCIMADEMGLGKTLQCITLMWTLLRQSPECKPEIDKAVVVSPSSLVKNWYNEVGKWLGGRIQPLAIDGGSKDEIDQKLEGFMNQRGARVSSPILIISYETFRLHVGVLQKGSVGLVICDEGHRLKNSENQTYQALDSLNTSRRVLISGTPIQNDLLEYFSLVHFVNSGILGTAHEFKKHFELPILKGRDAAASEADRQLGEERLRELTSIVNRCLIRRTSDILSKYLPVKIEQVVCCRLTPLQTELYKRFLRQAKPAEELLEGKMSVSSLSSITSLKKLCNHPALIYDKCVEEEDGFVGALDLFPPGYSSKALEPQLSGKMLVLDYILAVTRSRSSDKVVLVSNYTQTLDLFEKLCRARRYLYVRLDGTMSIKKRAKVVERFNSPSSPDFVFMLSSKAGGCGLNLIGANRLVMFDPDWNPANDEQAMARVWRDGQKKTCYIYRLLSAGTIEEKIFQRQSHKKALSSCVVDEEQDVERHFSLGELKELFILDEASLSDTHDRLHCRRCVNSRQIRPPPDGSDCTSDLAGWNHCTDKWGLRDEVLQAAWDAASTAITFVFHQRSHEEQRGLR
MIN6 prolif-1: inducers of MIN6 beta-cell proliferation, primary screen, ATP luminescence, uHTS; MIN6 cells proliferation, ATPlite luminescence, 48 h; cells starved in 0.2% serum; 100% = growth in 10% serum; proliferation, % at 10 µM; actives 0.29% (n = 330,000);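 active means compounds whose signal lies at least 3.5 SD above the mean of all wells on their plate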;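 further: 0% = DMSO-treated cells in low-serum medium and 100% = 10% serum control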
PREPL inh: PREPL enzyme inhibitors, primary screen, biochemical, fluorescence polarization. Prolyl endopeptidase-like (Homo sapiens), Q4J6C6. recombinant PREPL, fluorescence polarization activity-based probe. inhibition, % at 5.96 µM. actives 0.68% (n = 320,000). AID 2751, 2010; in the data active means inhibition above about 43%;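 further: 0% = enzyme with DMSO and 100% = wells lacking enzyme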
UBC13 polyUb: UBC13 polyubiquitin chain formation inhibitors, primary screen, biochemical, TR-FRET, uHTS; inhibition, % at 20 µM; actives 0.47% (n = 330,000); in the data active means inhibition above about 45%, passing the limit was not always enough
MIN6 prolif-2: inducers of beta-cell proliferation in MIN6, confirmation, MIN6 cells, mouse | shares compounds with MIN6 prolif-1 | ATPlite luminescence, 48 h; cells kept in 0.2% serum; scaled between 0.2% and 10% serum | proliferation increase, % at 50 µM | 920 tested, under 10 active | AID 463095, 2010;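 active means proliferation increase above 40% at any of the four tested concentrations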
Active calls of the source: *; . = no result given.

SMILES	FID counter	RAD52 inh	RAD54 inh	MIN6 prolif-1	PREPL inh	UBC13 polyUb	MIN6 prolif-2
CCn1c2ccccc2c2cc(CN3CCN(S(C)(=O)=O)CC3)ccc21	-7	.	-2	0	13	44	.
O=C(N[C@H]1CC[C@H](CCn2cc(Cc3ccccc3)nn2)O[C@@H]1CO)c1cnccn1	.	-10	-2	.	.	.	.
CC1(C)CC(=O)C/C(=N/NC(=O)C2CCN(S(=O)(=O)c3cccs3)CC2)C1	-8	-14	.	9.3*	4	3	2
Cc1noc(C)c1NC(=O)N(C)C[C@H]1Oc2ccc(NC(=O)Nc3cccc4ccccc34)cc2CC(=O)N([C@H](C)CO)C[C@H]1C	.	-3	7	.	.	.	.
O=C(NC1CCN(Cc2ccccc2)CC1)c1ccccc1	-5	-8	2	8.2*	6	7	-1
COCCn1c(SCC(=O)Nc2cc(C)on2)nc2c(c1=O)SC(C)C2 (stereo not given)	-6	-3	.	-3	5	-7	.
CCOc1ccc(S(=O)(=O)N(CC)CC)cc1NC(=O)CSCc1c(C)noc1C	.	-9	-7	11*	18	-4	-3
O=C(C[C@@H]1C=C[C@H](NC(=O)c2cccc(F)c2)[C@@H](CO)O1)NCc1ccc(Oc2ccccc2)cc1	.	4	-6	.	.	.	.
CC(C)Nc1nc(NC(C)(C)C)nc(Oc2ccc(=O)n(C)n2)n1	-1	-8	5	7.4*	-9	-1	4
COc1cc(C(CCN2CCOCC2)c2c(OC)cc(OC)c3c2OC(=O)CC3c2ccc(N(C)C)cc2)cc(OC)c1OC (stereo not given)	.	-8	3	1	9	13	.
Cc1cc(N2CCOCC2)nc2ccc(NC(=S)NCCC(C)C)cc12	-4	4	6	-5	27	-11	.
CCOC(=O)c1c(-c2cccs2)csc1NC(C)=O	-13	.	.	13*	10	-1	-6
COc1ccc(CN(C)C[C@H]2Oc3ccc(NS(C)(=O)=O)cc3CC(=O)N([C@@H](C)CO)C[C@H]2C)cc1	.	5	1	.	.	.	.
COc1ccc2c3c(n(C)c2c1)[C@@H](CO)N(C(C)=O)CC31CN(C(=O)Nc2ccc(F)cc2)C1	.	0	.	.	.	.	.
COc1ccc(CN2CCCCC2c2cccnc2)c(OC)c1C (stereo not given)	1	.	-8	6.7*	5	-6	-1
CCn1c(=O)c2cc(C(=O)NCCCOC)sc2c2ccccc21	-26	6	12	3	1	22	.
CO[C@H]1CN(C)C(=O)c2ccc(NC(=O)C3CCOCC3)cc2OC[C@H](C)N(Cc2cccnc2)C[C@H]1C	.	-1	6	.	.	.	.
CN(C)CCNc1ncnc2oc(-c3ccccc3)c(-c3ccccc3)c12	15	21	38	-6	.	5	.
Fc1ccc(-n2c(-c3ccc4ccccc4n3)n[nH]c2=S)cc1	-25	-16	.	7.9*	0	3	-1
Cc1cc(Br)c(NC(=O)COC(=O)C2CCCCC2)c(Br)c1	.	-10	-4	11*	14	-5	-6
COc1cc(C(=O)OCC(=O)NC2CCCCCC2)ccc1OCC(C)C	.	4	-6	11*	10	-10	-1
CCOC(=O)C1CCN(C(=O)c2ccc(C)o2)CC1	.	-13	.	9.3*	13	5	5
C[C@H](CO)N1C[C@H](C)[C@@H](CN(C)C(=O)C2CCOCC2)Oc2ncc(-c3ccccc3)cc2C1=O	.	1	3	.	.	.	.
CN(c1ncnc(N)c1[N+](=O)[O-])C1CCCCC1	-5	-10	0	25*	4	11	12
CNC[C@@H]1Oc2ccc(NS(=O)(=O)c3cn(C)cn3)cc2CC(=O)N([C@H](C)CO)C[C@H]1C	.	11	-5	.	.	.	.
SMILES	FID counter	RAD52 inh	RAD54 inh	MIN6 prolif-1	PREPL inh	UBC13 polyUb	MIN6 prolif-2
O=C1c2cccc3c([N+](=O)[O-])ccc(c23)C(=O)N1CCc1ccccn1	0	-9	2	-4	-1	-6	.
C[C@@H]1CN([C@H](C)CO)C(=O)c2cc(C#Cc3ccccc3F)cnc2O[C@H]1CN(C)C(=O)C1CCOCC1	.	14	8	.	.	.	.
Cc1[nH]nc2ncc(C(=O)c3ccccc3O)cc12	-3	.	-6	12*	-13	0	2
NS(=O)(=O)c1ccc(NCCCn2ccnc2)c([N+](=O)[O-])c1	-2	3	-1	3	7	-9	.
NC(=O)C1CCN(CC(=O)Nc2ccccc2Sc2ccccc2)CC1	-9	-9	.	7.1*	-4	12	-3
O=C(O)c1cc(-c2ccccc2Cl)n(-c2ccc(F)cc2)n1	-19	-21	-6	8.0*	-3	3	-2
COc1ccccc1NC(=O)C1CCCN(c2nc(C)cc(C)n2)C1 (stereo not given)	-21	.	.	7.5*	-4	2	3
COCCOc1ccc(C(F)(F)F)cc1NC(=O)c1ccccc1F	-1	.	.	6.7*	-5	12	0
Cc1cc(Cl)ccc1NC(=S)N1CCN(Cc2ccc3c(c2)OCO3)CC1	2	-20	0	-2	28	5	.
COc1ccc(/C=N\NC(=O)CNC(=O)C2COc3ccccc3O2)cc1[N+](=O)[O-] (stereo not given)	-1	-10	-8	14*	3	-3	-1
CCNc1nc(N)c(C(=C(C#N)C#N)c2ccccc2)s1	-17	.	18	7.3*	7	20	-6
C#CCOCCOCCOCCNc1nc(N2CCN(C(=O)[C@H]([C@@H](C)CC)n3cc([C@@H](N)CO)nn3)CC2)nc(N2CCN(C(=O)[C@H](Cc3ccc(O)cc3)n3cc([C@@H](N)C(C)CC)nn3)CC2)n1 (stereo not given in full)	34	.	-2	2	19	5	.
COCCCNC(=O)CN(c1ccc(F)cc1)S(=O)(=O)c1ccc2c(c1)OCCO2	-22	-3	-2	6.0*	-6	-2	-1
C#CCOCCOCCOCCNc1nc(N2CCN(C(=O)[C@H](CCC(=O)O)n3cc(C(N)CO)nn3)CC2)nc(N2CCN(C(=O)[C@H](CCC(=O)O)n3cc(C(N)CC(C)C)nn3)CC2)n1 (stereo not given in full)	.	.	.	7	.	-2	.
Cc1nc(N)c(CC(Br)CBr)c(Cl)n1 (stereo not given)	-3	-3	.	8.0*	-1	5	2
C[C@@H]1CN([C@H](C)CO)S(=O)(=O)c2ccc(C3=CCCCC3)cc2O[C@H]1CN(C)Cc1cncnc1	.	15	5	.	.	.	.
Cc1ccc(C)c(S(=O)(=O)NC2CCS(=O)(=O)C2)c1 (stereo not given)	.	0	1	12*	2	-3	-2
Cc1ccc(-n2nc(C(=O)O)cc2-c2ccccc2Cl)cc1	-37	-6	-5	0	-9	-2	.
